The panel holds about 83,000 compounds, 20% with a hit somewhere; the sample as a whole holds those more often.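 Each cell line was grown in a 96-well plate and treated with one concentration of compound for 48 hours. Values below 10 were considered active.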 Values without a mark were called inactive. The source made the active and inactive calls.

Common to all, as to assay: NCI-60 one-dose screen, 48 h (100 = growth as untreated, 0 = no growth, -100 = all killed)
What all share (conditions): 10 µM unless noted

In test [1] the test system is SK-MEL-2 melanoma.
The test system of test [2] is EKVX NSCLC.
The subject of test [3] is SN12C renal.
Test [4] has as its system UO-31 renal.
Test [5] deals with TK-10 renal.
Test [6] has as its system ACHN renal.
In test [7] the test system is CAKI-1 renal.
Test [8] has as its system A498 renal.
Test [9] relates to MOLT-4 leukemia.
Test [10] has as its system SR leukemia.
In test [11] the test system is RPMI-8226 leukemia.
The test system of test [12] is OVCAR-8 ovarian.
For test [13], the system named is OVCAR-5 ovarian.
In test [14] the test system is OVCAR-4 ovarian.
For test [15], the system named is SK-OV-3 ovarian.
For test [16], the system named is IGROV1 ovarian.
Test [17] has as its system OVCAR-3 ovarian.
Test [18] deals with HS 578T breast.
Test [19] concerns NCI/ADR-RES ovarian.
The subject of test [20] is CCRF-CEM leukemia.

With `N#C/C(=C\c1ccc2c(c1)OCO2)n1nnc2cc(F)c(F)cc21`, the growth in test [1] is 78.7%; in test [2], 82.7%; in test [3] it was 68.3%; in test [4] it was 61.3%; in test [5] it was 101%; in test [6], 65.1%. The growth was 50.7% in test [7]; 44.9% in test [8]; 63.9% in test [9]; 42.6% in test [10]; 64.5% in test [11]; 60.7% in test [12]. Also, the growth was 96.8% in test [13]; 64.6% in [14]; 83.6% in [15]; 71.8% in test [16]; 31.8% in [17]; 84.7% in [18]. In addition, the growth in [19] is 27.4%.
Regarding `COc1ccc(C2=Nc3c(N)ncnc3NC(c3ccc4c(c3)OCO4)C2)cc1` (centres undefined), the growth was 57.6% in [1]; 82.1% in test [2]; 102% in [3]; 79.4% in [4]; 107% in [5]; 83.6% in test [6]. For the same compound, the growth in test [7] was 90%; in test [8], 97.5%; in test [9], 105%; in test [10], 96.5%; in test [11], 61.5%; in test [12] it was 103%. The growth is 72.9% in test [13]; 95% in test [14]; 97.5% in test [15]; 37% in test [16]; 100% in [17]; 87.7% in test [18]. Moreover, the growth in [19] was 75.7%.
Regarding `Cc1ccc(-c2c(-c3ccccc3)c(=O)oc3ccc(C)cc23)cc1`, the growth is 134% in test [1]; 96.9% in [2]; 91.9% in test [3]; 79.9% in test [4]; 118% in test [5]; 90.6% in [6]. In addition, the growth in [7] is 81.1%; in test [8] it was 97.9%; in [9], 76.3%; in test [10] it was 71.1%; in test [11], 87.7%; in test [12], 93.9%. The growth in [13] was 113%; in test [14], 98.5%; in test [15] it was 101%; in test [16], 145%; in [17] it was 117%; in [18] it was 99.6%. In addition, the growth in test [19] is 93.2%.
Take `Cn1c(-c2c(N)n(Cc3ccc(C(F)(F)F)cc3)c3nc(C#N)c(C#N)nc23)nc2ccccc21`: the growth in test [1] was 15.4%; in test [2], 1.13% (active); in [3] it was 14.4%; in test [4], -23% (active); in test [5], -12.9% (active); in [6], 3.12% (active). The growth in [7] is 9.68% (active); in test [8], -6.26% (active); in [9], -16.8% (active); in test [10], -35.5% (active); in test [11], -42.3% (active); in test [12], 7.05% (active). The growth is 30% in test [13]; 22.6% in test [14]; -4.02% (active) in test [15]; 16.9% in test [16]; -8.62% (active) in [17]; 12.4% in test [18]. Further, in [19], the growth is 6.65% (active).
As to `C[n+]1cc2c3c(ccc2c2ccc4cc5c(cc4c21)OCO5)OCO3`, the growth in test [1] is -77.4% (active); in test [2], -74% (active); in [3] it was -53.4% (active); in test [4], -94.6% (active); in test [5], -95.4% (active); in test [6], -92.2% (active). Also, the growth was -29.9% (active) in test [7]; -64.1% (active) in test [8]; 11.8% in test [20]; -79.5% (active) in test [12]; -65.5% (active) in test [13]; -99.5% (active) in test [15]. Besides, the growth in test [16] is -83.2% (active); in test [17], -93.5% (active); in [18], -2.95% (active); in [19], -36.4% (active).
Turning to `Cc1ccc(CCC(=O)Nc2ncc(Cc3cc(Cl)ccc3Cl)s2)o1`, the growth is 65% in test [1]; 41% in [2]; 23.4% in [3]; 32% in test [4]; 57% in test [5]; 28.8% in test [6]. Further, the growth in test [7] is 26.2%; in [8] it was 6.53% (active); in test [9], 14%; in [10] it was 16.2%; in test [11], 19.9%; in test [12], 11.8%. The growth in test [13] is 23.2%; in test [14], 43.3%; in test [15], 33.1%; in test [16], 17%; in [17], -0.778% (active); in test [18] it was 9.73% (active). Further, the growth in test [19] was -4.35% (active).
As for `COc1ccc(CN2C(=O)C(Cl)=C(Nc3cccc(C(F)(F)F)c3)C2=O)cc1`, the growth in test [1] is 81.7%; in [2], 63.4%; in [3], 72.8%; in [4], 28.5%; in test [5], 88.2%; in test [6], 52.5%. In addition, the growth in test [7] is 37.4%; in test [8], 57.6%; in [9] it was 11.9%; in test [10] it was 9.34% (active); in test [11], 42.6%; in test [12], 42.5%. In addition, the growth in test [13] is 55.1%; in test [14] it was 47.6%; in test [15] it was 75.8%; in test [16], 36.1%; in [17], 62%; in [18] it was 57%. In addition, the growth in [19] is 38.9%.
Take `O=C(/C=C/c1ccco1)c1ccc(Nc2nc(Nc3ccc(F)cc3)nc(Nc3ccc(Cl)cc3)n2)cc1`: the growth in [1] was 59.4%; in test [2], 75.5%; in test [3], 81.1%; in test [4], 85.3%; in [5], 84%; in test [6], 89.1%. The growth was 80% in test [7]; 30.8% in test [8]; -99.1% (active) in test [9]; 0.269% (active) in test [10]; 23.6% in test [11]; 87.9% in [12]. The growth in test [13] is 64.9%; in test [14], 78.4%; in test [15] it was 95.4%; in test [16], 61.7%; in test [17], 75%; in test [18], 81.5%. For the same compound, in test [19], the growth is 67.3%.

Source of the values: PubChem BioAssay (NCI).
